Source: PubChem
Compounds with a hit are over-represented: about 8% of the library has one in this group of screens.
PostGolgi ctrl – inhibits growth of the yeast control strain; inhibition, % at 10 µM; efflux-deficient yeast background strain, growth absorbance A615, 16 h; AID 738; 98,000 compounds, 5% hits
Cav32 inh – blocks human Cav3.2 T-type calcium channel | B-score at 10 µM | O95180 | Cav3.2-expressing cells, Fluo-4 calcium fluorescence FDSS; stronger effect = lower value | 100,000 compounds, 4% hits | AID 449739;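 active means single-dose well whose peak fluorescence ratio is a statistical outlier from its plate by either plate-standardised score or position-corrected B-score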
PostGolgi yeast – growth inhibition of a yeast mutant, post-Golgi transport screen. post-Golgi transport phenotypic cell assay. inhibition, % at 10 µM. 98,000 compounds, 0.9% hits. AID 739;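 further: yeast cells grown in 1536-well plates; yeast grown about 18 h at 30C before absorbance read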
Pyk2 oligo antag – Pyk2 (human) oligomerization antagonism | Q14289 | Q293 cells, Pyk2 FERM NanoBiT luminescence; stronger effect = lower value | z-score (the deposit names both 25 µM and 10 µM) | 99,000 compounds, 0.83% hits | AID 1347419;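 active means Z-score of -3 or lower, scaled per plate to the spread of control and sample wells; inactive means z-score above -3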;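 further: negative z-score means lost luminescence so less FERM oligomerization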
* hit, by the source's call. Unless noted, no stated cut-off is given here; in the data, active means inhibition above about 30%; inactive means the rest.

How did Cn1c(=O)n(Cc2ccccc2)c(=O)c2c1nc1n2CCCN1Cc1ccccc1 do in these assays?
PostGolgi ctrl: 32*; PostGolgi yeast: -5; Pyk2 oligo antag: -1.1

Results for Nc1nc(OCC(F)(F)F)cc(Oc2ccccc2F)n1 ?
PostGolgi ctrl: 11; Cav32 inh: -0.54; PostGolgi yeast: 1; Pyk2 oligo antag: -3.8*

How did Clc1cccc(-c2nnc(SCc3nc4ccccc4[nH]3)n2Cc2ccco2)c1 do in these assays?
PostGolgi ctrl: -2; Cav32 inh: -5.4*; PostGolgi yeast: -6; Pyk2 oligo antag: 0.64

How did CC(=O)c1cccc(NC(=O)Nc2ccc3c(c2)N(C)C(=O)CS3)c1 do in these assays?
PostGolgi ctrl: 20; Cav32 inh: -1.4; PostGolgi yeast: -11; Pyk2 oligo antag: -3.3*

Results for CC1CC(C)(C)N2C(=O)C3(Nc4ccccc4S3)c3cccc1c32 (stereo not given) ?
PostGolgi ctrl: 45*; Cav32 inh: -4.7*; PostGolgi yeast: -1; Pyk2 oligo antag: 0.52

How did COc1ncnc2c1cnn2-c1ccccc1 do in these assays?
PostGolgi ctrl: 3; Cav32 inh: -0.41; PostGolgi yeast: 2; Pyk2 oligo antag: 0.43

How did CCCn1c(SCC(=O)Nc2ccccc2N2CCCCC2)nc2c1c(=O)n(C)c(=O)n2C do in these assays?
PostGolgi ctrl: 22; Cav32 inh: -4.4*; PostGolgi yeast: 12; Pyk2 oligo antag: -0.59

Results for CCOC(=O)CN(C(=O)CSc1nnc(COc2ccc(OC)cc2)n1C)c1ccccc1 ?
PostGolgi ctrl: -5; Cav32 inh: 0.58; PostGolgi yeast: -1; Pyk2 oligo antag: -0.58

How did CCCCN(CC)C(=O)C1CCC(=O)N(c2ccc(OC)cc2)C1c1ccc(OC)c(OC)c1 (stereo not given) do in these assays?
Pyk2 oligo antag: 0.23

How did CN(C)S(=O)(=O)c1cccc(NC(=O)COC(=O)CCc2nc3ccccc3s2)c1 do in these assays?
PostGolgi ctrl: -3; Cav32 inh: -0.4; PostGolgi yeast: 0; Pyk2 oligo antag: 1.2

How did Cc1cc(O)cc(O)c1-c1onc(C(F)(F)F)c1-c1cscn1 do in these assays?
PostGolgi ctrl: 0; Cav32 inh: -5.2*; PostGolgi yeast: -9; Pyk2 oligo antag: 0.62

How did COc1ccccc1/C=C1\SC(=O)N(CCC(=O)NNC(=O)c2ccccc2Cl)C1=O do in these assays?
PostGolgi ctrl: 2; Cav32 inh: 0.46; PostGolgi yeast: -5; Pyk2 oligo antag: 0.46

What do the screens show for `O=C(CSc1nccc(=O)[nH]1)Nc1ccc(S(=O)(=O)N2CCOCC2)cc1`?
Cav32 inh: 1.9; Pyk2 oligo antag: -0.68

Results for CCCCCCCCn1c(=O)c(C(=O)OCC)c(O)c2ccccc21 ?
PostGolgi ctrl: 7; Cav32 inh: -7.4*; PostGolgi yeast: 0; Pyk2 oligo antag: 0.81

How did Cc1ccc(C(C)C)c(OCCCN2CC(C)OC(C)C2)c1 (stereo not given) do in these assays?
PostGolgi ctrl: 28; Cav32 inh: -0.23; PostGolgi yeast: 83*; Pyk2 oligo antag: -0.11

Results for COc1ccc(/C=C/C(=O)NC(=S)NNC(=O)Cc2cccs2)cc1 ?
PostGolgi ctrl: -15; PostGolgi yeast: 2; Pyk2 oligo antag: -0.62

How did O=C(NNC(=S)NC(=O)C12CC3CC(CC(C3)C1)C2)c1ccncc1 do in these assays?
PostGolgi ctrl: 48*; Cav32 inh: -4.3*; PostGolgi yeast: 42*; Pyk2 oligo antag: -0.86

How did O=C(Oc1c(Cl)cc(Cl)c2cccnc12)c1ccco1 do in these assays?
PostGolgi ctrl: 31*; Cav32 inh: -1.8; PostGolgi yeast: 6; Pyk2 oligo antag: -2.6

What do the screens show for `Cc1cc(C)nc(N2CCCC(C(=O)Nc3cc(F)ccc3C)C2)n1` (stereo not given)?
PostGolgi ctrl: 30*; PostGolgi yeast: 3; Pyk2 oligo antag: -1

How did CCC(=O)N1CCc2cc(S(=O)(=O)N3CCN(c4ccccn4)CC3)ccc21 do in these assays?
PostGolgi ctrl: 7; Cav32 inh: 1.7; PostGolgi yeast: 0; Pyk2 oligo antag: -0.39

What do the screens show for `O=C(Nc1ccccc1)c1ccc(Br)o1`?
Cav32 inh: 0.17

Results for C#CCOCCOCCOCCNc1nc(N2CCN(C(=O)[C@H](CCCCN)n3cc(C(N)CO)nn3)CC2)nc(N2CCN(C(=O)[C@H](CCCCN)n3cc(C(N)COC(=O)C(F)(F)F)nn3)CC2)n1 (stereo not given in full) ?
Cav32 inh: 0.0082

What do the screens show for `COc1cccc(NC(=O)CSc2nnc(-c3ccoc3C)n2-c2ccccc2)c1`?
PostGolgi ctrl: 12; Cav32 inh: -6.2*; PostGolgi yeast: 5

What do the screens show for `COc1ccc(-c2nc(-c3cccs3)c(-c3cccs3)[nH]2)cc1OC`?
PostGolgi ctrl: 38*; Cav32 inh: -1.4; PostGolgi yeast: 17; Pyk2 oligo antag: 0.35

Results for CCOC(=O)c1nn(-c2ccc(Br)cc2)cc1C(=O)c1cccc2ccccc12 ?
PostGolgi ctrl: 31*; Cav32 inh: -1.4; PostGolgi yeast: 2; Pyk2 oligo antag: -1.1

What do the screens show for `CC(=O)C1=C(C)Nc2ncnn2C1c1ccccc1OCc1ccccc1` (stereo not given)?
PostGolgi ctrl: 0; Cav32 inh: 0.83; PostGolgi yeast: -1; Pyk2 oligo antag: -3.1*

How did COc1cccc(NC(=O)CN2CCN(S(=O)(=O)c3ccc(C(C)C)cc3)CC2)c1 do in these assays?
PostGolgi ctrl: 18; Cav32 inh: -7.3*; PostGolgi yeast: -10; Pyk2 oligo antag: -0.27

How did COCCCNc1c2c3c(cccc3[nH]c1=O)C(=O)c1ccccc1-2 do in these assays?
PostGolgi ctrl: 19; Cav32 inh: -12*; PostGolgi yeast: 0

Results for Cc1ccc(S(=O)(=O)NC2(C(F)(F)F)C(=O)Nc3c2c(=O)n(C)c(=O)n3C)cc1 (stereo not given) ?
PostGolgi ctrl: 2; Cav32 inh: 0.51; PostGolgi yeast: -1; Pyk2 oligo antag: -0.81

How did CCOC(=O)N1CCN(Cc2nc(-c3ccc(C)cc3)no2)CC1 do in these assays?
PostGolgi ctrl: 3; Cav32 inh: 0.36; PostGolgi yeast: 2; Pyk2 oligo antag: 0.82

How did CC(NC(=O)CSc1nnc(-c2cccc(S(=O)(=O)N3CCCCC3)c2)o1)C12CC3CC(CC(C3)C1)C2 (stereo not given) do in these assays?
PostGolgi ctrl: 7; Cav32 inh: -7*; PostGolgi yeast: 2; Pyk2 oligo antag: 0.29

How did Cn1c(=O)c2c(nc(N3CCc4ccccc4C3)n2Cc2ccc(Br)cc2)n(C)c1=O do in these assays?
PostGolgi ctrl: 27; Cav32 inh: -0.41; PostGolgi yeast: -5; Pyk2 oligo antag: -0.47

How did O=C(Nc1nccs1)c1cc(N2CCOCC2)nc2ccccc12 do in these assays?
PostGolgi ctrl: 34*; Cav32 inh: 0.54; PostGolgi yeast: -1; Pyk2 oligo antag: -1

Results for Cc1ccc(C)c(S(=O)(=O)NC(CC(C)C)C(=O)O)c1 (stereo not given) ?
PostGolgi ctrl: 9; PostGolgi yeast: 3; Pyk2 oligo antag: 0.21

How did O=C(NC12CC3CC(CC(C3)C1)C2)N1CCN(S(=O)(=O)c2ccc(Cl)cc2)CC1 do in these assays?
PostGolgi ctrl: 23; Cav32 inh: -7*; PostGolgi yeast: -1; Pyk2 oligo antag: 4.8

How did COc1cc(C)c(Br)cc1S(=O)(=O)N1CCCC1 do in these assays?
PostGolgi ctrl: 9; Cav32 inh: -0.51; PostGolgi yeast: -8; Pyk2 oligo antag: -1
